Out of some 340,000 compounds screened, about 1,400 (0.41%) were called active. Entries that show only a call come without a potency. Roughly 4% stayed inconclusive and do not appear here. The call rests on the fitted dose curve; cell line not stated here. Many of the other results were omitted from the sample, so actives are more common in it than they were.
Potency means the concentration at half of the fitted maximal effect.

This test can be described thus: qHTS for Antagonists of gsp, the Etiologic Mutation Responsible for Fibrous Dysplasia/McCune-Albright Syndrome: qHTS. Further: nearly all actives have a fitted effect of over 65% in size. As to conditions: gsp-mutant cells, cAMP HTRF, 30 min; series mostly up to 76.9 µM. In outline: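 Cells in G418 medium, seeded 16-24 h, 37C; buffer exchange to DPBS + 1 mM CaCl2, 0.5 mM MgCl2, 0.05% BSA; cpds in DMSO + […] (300 uM stock), 30 min 37C; HTRF cAMP detection.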
Regarding `COc1ccc(OC)c2sc(NC(=O)C3COc4ccccc4O3)nc12` (stereo not drawn), the Potency entry was “inactive”.

Take `O=C(NC1=CC(=O)c2ccccc2C1=O)c1ccccc1`: the Potency result was “inactive”.

On to `Cc1cccc(N=Nc2c(C)[nH]n(-c3ccccc3)c2=O)c1`, for which the Potency result was “inactive”.

Turning to `CCOc1ccccc1NC(=S)C(=C([O-])c1ccc2c(c1)OCCO2)[n+]1ccc(CC)cc1`, the Potency entry is “inactive”.

Consider `O=C(Nc1nc(-c2ccc3c(c2)OCO3)cs1)c1ccncc1`, for which the Potency was 39.8 µM (active).

On to `CC(=O)N1CCCc2cc(S(=O)(=O)CCC(=O)N3CCN(c4ccccc4)CC3)ccc21`, for which the Potency result is “inactive”.

Take `CCC(=C/c1sc2ccc3ccccc3c2[n+]1C)/C=C1\Sc2ccc3ccccc3c2N1C`: the Potency was 35.5 µM (active).

Take `COc1cc(/C=C/CNC[C@H]2O[C@@H](n3cnc(C(N)=O)n3)[C@H](O)[C@@H]2O)ccc1O`: the Potency result was “inactive”.

Consider `O=c1[nH]n(-c2ccc([N+](=O)[O-])cc2)c(=O)c2ccccc12`, for which the Potency result was “inactive”.

With `S=c1[nH]nc(-c2ccncc2)n1/N=C/c1ccccc1Cl`, the Potency result was “inactive”.

On to `Cc1nc2c(C(=O)NCc3ccc4c(c3)OCO4)c[nH]n2c(=O)c1Cc1ccccc1F`, for which the Potency was 28.2 µM (active).

With `Cc1ccc(C)c(N2CCN(C(=O)CCCCCn3c(=S)[nH]c4ccc(N5CCOCC5)cc4c3=O)CC2)c1`, the Potency was 28.2 µM (active).

As for `OCCN1CCN(CCO)C1=S`, the Potency entry is “inactive”.

Consider `CCOC(=O)c1ccccc1NC(=O)CSc1nc2c(sc(=S)n2CC)c(=O)[nH]1`, for which the Potency entry was “inactive”.

Consider `Cc1ccc(C)c(S(=O)(=O)N2CCN(CC(=O)Nc3ccc([N+](=O)[O-])cc3)CC2)c1`, for which the Potency result was “inactive”.

In the case of `O=C(Nc1ccc(NC(=O)c2ccc3c(c2)OCO3)cc1)c1cccc(Cl)c1`, the Potency result is “inactive”.

Take `COc1ccc2sc(-c3ccc(N(C)C)cc3)c(-c3ccc4cc[nH]c4c3)c2c1`: the Potency entry was “inactive”.

On to `Cc1cccc(CSc2nnc(Cn3c(=O)sc4ccccc43)n2C)c1`, for which the Potency result was “inactive”.

As to `COc1ccc(S(=O)(=O)N2C[C@H]3CON(C)[C@H]3C[C@H]2c2cccc(Br)c2)cc1`, the Potency result is “inactive”.

As for `Cc1nn2cc(-c3ccc(Cl)cc3)cnc2c1Br`, the Potency was 8.91 µM (active).

Consider `CSc1ncccc1C(=O)Nc1nc2ccc(F)cc2s1`, for which the Potency is 39.8 µM (active).

For the compound `O=C(Nc1nnc(S(=O)(=O)N2CCCCCC2)s1)c1cccc(Br)c1`, the Potency was 28.2 µM (active).

As for `Cc1cn(C2CC(O)C(CO)O2)c(=O)n(CCCc2ccccc2)c1=O` (stereo not drawn), the Potency result is “inactive”.

Regarding `O=C1CC(c2ccccc2)C(c2ccccc2)=NN1` (stereo not drawn), the Potency entry is “inactive”.

For `Cc1cccc(CS(=O)(=O)c2ncc(Cl)c(C(=O)Nc3ccc(F)cc3)n2)c1`, the Potency is 50.1 µM (active).

Turning to `COc1ccc(C2c3[nH]c4ccccc4c3CCN2CCCn2cccn2)cc1C` (stereo not drawn), the Potency entry is “inactive”.

For `Cn1c(=O)n(C)c2cc(/C=N/NC(=O)c3cccc(Br)c3)ccc21`, the Potency entry was “inactive”.

As to `CCSc1nsc(NC(=O)Nc2cccc(C(C)=O)c2)n1`, the Potency is 25.1 µM (active).

For `COc1ccc2sc(-c3ccc(N(C)C)cc3)c(C#CCO)c2c1`, the Potency entry was “inactive”.

In the case of `COc1cccc(CNS(=O)(=O)c2ccc3c(c2)CC(C)N3C(C)=O)c1` (stereo not drawn), the Potency result was “inactive”.

As to `CN(C(=O)c1cccc(NC(=O)Cc2ccc(NC(=O)C3CCN(C(=O)C4CCCCC4)CC3)cc2)c1)C1CCC1`, the Potency result is “inactive”.

With `Cc1cc(NC(=O)COc2ccccc2C#N)no1`, the Potency was 31.6 µM (active).

Consider `COc1cccc(C2c3[nH]c4ccccc4c3CCN2Cc2cccc(C)n2)c1` (stereo not drawn), for which the Potency is 39.8 µM (active).

`O=C(OC12CC3CC(CC(C3)C1)C2)c1ccc(NCc2cc(O)ccc2O)cc1`: the Potency result is “inactive”.

With `Cc1ccc(CSc2nc(-c3ccccc3)c(C#N)c(=O)[nH]2)cc1`, the Potency entry was “inactive”.

With `CC1(C)N=C(N)NC(Nc2ccc(Cl)cc2)=N1`, the Potency result is “inactive”.

`COc1ccc(/C=N/Nc2cc(N3CCOCC3)nc(C)n2)c(OC)c1`: the Potency was 35.5 µM (active).

With `Cc1nn(-c2ccc([N+](=O)[O-])cc2)c(N)c1-c1ccccc1`, the Potency entry is “inactive”.

Turning to `CC(Nc1ccc([N+](=O)[O-])cc1[N+](=O)[O-])c1ccccc1` (stereo not drawn), the Potency result was “inactive”.

In the case of `COc1ccc(-c2onc(C)c2-c2ccc3c(c2)OCCO3)c(O)c1`, the Potency entry was “inactive”.

For the compound `CN(C)C(=S)N=c1ssc(=S)n1Cc1ccco1`, the Potency result is “inactive”.

As for `CC1C(C)N(C(=O)CCl)c2ccccc2N1C(=O)CCl` (stereo not drawn), the Potency entry is “inactive”.

With `COc1ccc(N=C2C=CC(=O)O2)cc1`, the Potency result was “inactive”.

Turning to `CSc1ncc(Cl)c(C(=O)Nc2cc(C)ccc2C)n1`, the Potency entry was “inactive”.

Turning to `N#CC1=C(N)Oc2cc(N)ccc2C1c1ccccc1` (stereo not drawn), the Potency entry is “inactive”.

For the compound `O=C(NNC1CC(=O)N(c2cccc(Cl)c2)C1=O)c1cccnc1` (stereo not drawn), the Potency result was “inactive”.

Take `O=C(Nc1cccc(Br)c1)c1ccc2snnc2c1`: the Potency entry is “inactive”.

In the case of `OCC1(CO)CC2(C1)CC(CO)(CO)C2`, the Potency result was “inactive”.

`O=C(NCc1cccc(C(F)(F)F)c1)c1cccc(S(=O)(=O)N2CCN(Cc3ccccc3)CC2)c1`: the Potency result was “inactive”.

`NC(=O)C1(Nc2ccccc2Cl)CCCC1`: the Potency result was “inactive”.

With `CCC1([N+](=O)[O-])COC(c2ccc(C)cc2)OC1` (stereo not drawn), the Potency result is “inactive”.

In the case of `O=C(O)c1ccc(Cn2cnc3c(=S)nc[nH]c32)cc1`, the Potency result was “inactive”.

Take `COc1ccccc1C1/C(=C(/O)c2ccc(OC(C)C)cc2)C(=O)C(=O)N1c1cc(C)on1` (stereo not drawn): the Potency was 28.2 µM (active).

`Cc1ccc(S(=O)(=O)CC(=O)Nc2nnc(C)s2)cc1`: the Potency result is “inactive”.

`C=CCSc1nsc(NC(=O)Nc2cccc(C(C)=O)c2)n1`: the Potency is 28.2 µM (active).

As to `Cc1cc(N2C(=O)C(=O)/C(=C(/O)c3ccc(Cl)cc3)C2c2cccc(Br)c2)no1` (stereo not drawn), the Potency result is “inactive”.

Take `NC(=O)C1(Nc2ccc(-c3ccccc3)cc2)CCCC1`: the Potency result was “inactive”.

Turning to `O=[N+]([O-])c1ccccc1/C=N/n1c(COc2ccccc2)n[nH]c1=S`, the Potency entry was “inactive”.

As to `COc1ccc(CCN2CC(C(=O)OCC(=O)NCc3ccccc3Cl)CC2=O)cc1OC` (stereo not drawn), the Potency result is “inactive”.

`CCN1CCN(C(=O)c2ccc(CN(c3ccc(C)c(C)c3)S(C)(=O)=O)cc2)CC1`: the Potency result is “inactive”.

For the compound `CC(=O)c1cccc(NC(=S)N2CCCC2)c1`, the Potency result was “inactive”.

As to `CC(C)(C)OC(=O)N1CCC(C(=O)Nc2cccc(C(=O)NCCc3ccccc3)c2)CC1`, the Potency result was “inactive”.

Regarding `Cc1cc(NC(=O)c2cc3ccccc3o2)no1`, the Potency result was “inactive”.

Turning to `COc1ccc(C(CNC(=O)c2cc(S(=O)(=O)Nc3cccc(C)c3)ccc2C)N2CCCC2)cc1` (stereo not drawn), the Potency entry was “inactive”.

As for `CC(=NNC(=S)N1CCCCCC1)c1ccccn1`, the Potency result is “inactive”.

Take `CCOC(=O)C1CCCN(C(=O)CN(c2ccc(OC)cc2)S(=O)(=O)c2c(C)noc2C)C1` (stereo not drawn): the Potency result is “inactive”.

Turning to `O=C1COc2c1ccc(O)c2O`, the Potency entry is “inactive”.

As to `O=C(/C=C/c1ccc(Cl)cc1Cl)c1cccnc1`, the Potency result is “inactive”.

(Values after PubChem BioAssay AID624288 (National Center for Advancing Translational Sciences (NCATS), 2012).)
